Measured values from PubChem BioAssay (NCI).
Where “and” joins values, the source holds several entries; their conditions need not be identical. Identical values can stand only once. The panel holds about 83,000 compounds, 20% with a hit somewhere; the sample as a whole holds those more often.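 Each cell line was grown in a 96-well plate and treated with one concentration of compound for 48 hours. Values below 10 were considered active.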 Calls of active or inactive are those of the source.

tested on: MDA-MB-468 breast; assay: NCI-60 one-dose screen, 48 h (100 = growth as untreated, 0 = no growth, -100 = all killed); conditions: 10 µM unless noted

| SMILES | growth |
| --- | --- |
| O=C(O)CCC(=O)OC(C1CO1)C(OC(=O)CCC(=O)O)C1CO1 (centres undefined) | 99% (inactive) |
| N#Cc1c(N)nc(Cl)c(C#N)c1C(=O)c1ccccc1 | -6.56% (active) |
| COc1cccc2c(=O)c3c(sc12)c(NCCN(C)C)nc1ccccc13 | 12.7% (inactive) |
| CN(C)c1ccc2cc(-c3ccc(Cl)c(Cl)c3)c(N)nc2c1 | 18.9% (inactive) |
| CN1CCN(C2CCN(C(=O)Nc3cc(Oc4ccc(NC(=O)C5(C(=O)Nc6ccc(F)cc6)CC5)c(F)c4)ccn3)CC2)CC1 | -70.7% (active) and 96.6% (inactive) |
| O=C1C=C(O)c2ccccc2C1=O.[Ag] | 99% (inactive) |
| O=C(O)C1(C(=O)O)CCC1.[NH2-].[NH2-].[Pt+2] | 106% (inactive) |
| CN(C)CCN(Cc1ccccc1)c1ccc2ccccc2n1 | 92.6% (inactive) |
| COc1cccc2c1[C@H](OC)[C@]13O[C@@]1(C2=O)[C@H](O)[C@H](C)[C@@](O)(C(=O)[C@@H]1O[C@H]1C)[C@@H]3O | -40.5% (active) |
| CCc1ccc(C2=C/C(=C/c3ccccc3)C(=O)N2CCc2ccc(S(N)(=O)=O)cc2)cc1 | 109% (inactive) |
| CCC(C)C1NC(=O)c2nc(oc2-c2ccccc2)-c2csc(n2)-c2csc(n2)-c2nc(oc2C)-c2coc(n2)CNC(=O)C(C(C)CC)NC1=O (centres undefined) | -76.9% (active) |
| COc1cc(NCC(O)CN(CC(C)C)CC(C)C)c2nc(C)ccc2c1 (centres undefined) | -6.94% (active) |
| CCC(O)c1ccc(Br)cc1NC(=O)c1cccc(Cl)c1 (centres undefined) | 4.57% (active) |
| CCN1C(=O)N(c2ccccc2)C2NN=c3s/c(=C4\C(=O)N(C(C)C)c5ccccc54)c(=O)n3C21 (centres undefined) | 21.4% (inactive) |
